# B1: unnamed (peptide)
# chain: NILKRRPLKLEAPSK
# What was measured:
# Assay in all cases: SPOT peptide array binding signal intensity (averaged, normalized) (arbitrary units (background-subtracted, floor 0; scale differs between SH3 domains)); higher = stronger binding of the SH3 domain to the peptide
# AgAbp1 = molecular target: AgAbp1
# Method: (§1)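 GST-tagged SH3 domains from S. cerevisiae (Sc), A. gossypii (Ag), C. albicans (Ca) and S. pombe (Sp) were incubated at 10 ug/ml overnight at 4 C on cellulose SPOT membranes carrying 292 synthetic 15-mer peptides mined from the S. cerevisiae proteome (cysteines replaced by serines). Binding was detected with anti-GST antibody, HRP secondary and chemiluminescence, quantified with Genespotter, and reported as normalized spot intensities averaged over biological replicates.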
# AgBbc1 = molecular target: AgBbc1
# Method: as §1
# AgBem1-D1 = molecular target: AgBem1-D1
# Method: as §1
# AgBzz1-D1 = molecular target: AgBzz1-D1
# Method: as §1
# AgBzz1-D2 = molecular target: AgBzz1-D2
# Method: as §1
# AgCyk3 = molecular target: AgCyk3
# Method: as §1
# AgFus1 = molecular target: AgFus1
# Method: as §1
# AgHof1 = molecular target: AgHof1
# Method: as §1
# AgHse1 = molecular target: AgHse1
# Method: as §1
# AgLsb1 = molecular target: AgLsb1
# Method: as §1
# AgLsb4 = molecular target: AgLsb4
# Method: as §1
# AgMyo5 = molecular target: AgMyo5
# Method: as §1
# AgNbp2 = molecular target: AgNbp2
# Method: as §1
# AgRvs167 = molecular target: AgRvs167
# Method: as §1
# AgSho1 = molecular target: AgSho1
# Method: as §1
# AgSla1-D1-D2 = molecular target: AgSla1-D1-D2
# Method: as §1
# AgSla1-D3 = molecular target: AgSla1-D3
# Method: as §1
# CaAbp1-D1 = molecular target: CaAbp1-D1
# Method: as §1
# CaAbp1-D2 = molecular target: CaAbp1-D2
# Method: as §1
# CaBbc1 = molecular target: CaBbc1
# Method: as §1
# CaBem1-D1 = molecular target: CaBem1-D1
# Method: as §1
# CaBzz1-D1 = molecular target: CaBzz1-D1
# Method: as §1
# CaBzz1-D2 = molecular target: CaBzz1-D2
# Method: as §1
# CaCyk3 = molecular target: CaCyk3
# Method: as §1
# CaFus1 = molecular target: CaFus1
# Method: as §1
# CaHof1 = molecular target: CaHof1
# Method: as §1
# CaHse1 = molecular target: CaHse1
# Method: as §1
# CaLsb1 = molecular target: CaLsb1
# Method: as §1
# CaLsb4 = molecular target: CaLsb4
# Method: as §1
# CaMyo5 = molecular target: CaMyo5
# Method: as §1
# CaNbp2 = molecular target: CaNbp2
# Method: as §1
# CaRvs167 = molecular target: CaRvs167
# Method: as §1
# CaRvs167-3 = molecular target: CaRvs167-3
# Method: as §1
# CaSho1 = molecular target: CaSho1
# Method: as §1
# CaSla1-D1-D2 = molecular target: CaSla1-D1-D2
# Method: as §1
# CaSla1-D3 = molecular target: CaSla1-D3
# Method: as §1
# ScAbp1 = molecular target: ScAbp1
# Method: as §1
# ScBbc1 = molecular target: ScBbc1
# Method: as §1
# ScBem1-D1 = molecular target: ScBem1-D1
# Method: as §1
# ScBzz1-D1 = molecular target: ScBzz1-D1
# Method: as §1
# ScBzz1-D2 = molecular target: ScBzz1-D2
# Method: as §1
# ScCyk3 = molecular target: ScCyk3
# Method: as §1
# ScFus1 = molecular target: ScFus1
# Method: as §1
# ScHof1 = molecular target: ScHof1
# Method: as §1
# ScHse1 = molecular target: ScHse1
# Method: as §1
# ScLsb1 = molecular target: ScLsb1
# Method: as §1
# ScLsb2 = molecular target: ScLsb2
# Method: as §1
# ScLsb3 = molecular target: ScLsb3
# Method: as §1
# ScLsb4 = molecular target: ScLsb4
# Method: as §1
# ScMyo3 = molecular target: ScMyo3
# Method: as §1
# ScMyo5 = molecular target: ScMyo5
# Method: as §1
# ScNbp2 = molecular target: ScNbp2
# Method: as §1
# ScPex13 = molecular target: ScPex13
# Method: as §1
# ScRvs167 = molecular target: ScRvs167
# Method: as §1
# ScSho1 = molecular target: ScSho1
# Method: as §1
# ScSla1-D1-D2 = molecular target: ScSla1-D1-D2
# Method: as §1
# ScSla1-D3 = molecular target: ScSla1-D3
# Method: as §1
# SpAbp1-D1 = molecular target: SpAbp1-D1
# Method: as §1
# SpBbc1 = molecular target: SpBbc1
# Method: as §1
# SpBzz1-D1 = molecular target: SpBzz1-D1
# Method: as §1
# SpBzz1-D2 = molecular target: SpBzz1-D2
# Method: as §1
# SpCyk3 = molecular target: SpCyk3
# Method: as §1
# SpHof1 = molecular target: SpHof1
# Method: as §1
# SpHof1-2 = molecular target: SpHof1-2
# Method: as §1
# SpHof1-3 = molecular target: SpHof1-3
# Method: as §1
# SpHse1 = molecular target: SpHse1
# Method: as §1
# SpLsb1 = molecular target: SpLsb1
# Method: as §1
# SpLsb4 = molecular target: SpLsb4
# Method: as §1
# SpMyo1 = molecular target: SpMyo1
# Method: as §1
# SpNbp2 = molecular target: SpNbp2
# Method: as §1
# SpPex13 = molecular target: SpPex13
# Method: as §1
# SpRvs167 = molecular target: SpRvs167
# Method: as §1
# SpSla1-D1-D2 = molecular target: SpSla1-D1-D2
# Method: as §1
# SpSla1-D3 = molecular target: SpSla1-D3
# Method: as §1
binder,measurement,setting,value
B1,SPOT peptide array binding signal intensity,AgAbp1,27.5
same,SPOT peptide array binding signal intensity,AgBbc1,0.25
same,SPOT peptide array binding signal intensity,AgBem1-D1,65
same,SPOT peptide array binding signal intensity,AgBzz1-D1,14
same,SPOT peptide array binding signal intensity,AgBzz1-D2,8
same,SPOT peptide array binding signal intensity,AgCyk3,≤ 0
same,SPOT peptide array binding signal intensity,AgFus1,77
same,SPOT peptide array binding signal intensity,AgHof1,1.25
same,SPOT peptide array binding signal intensity,AgHse1,1740
same,SPOT peptide array binding signal intensity,AgLsb1,0.5
same,SPOT peptide array binding signal intensity,AgLsb4,41
same,SPOT peptide array binding signal intensity,AgMyo5,≤ 0
same,SPOT peptide array binding signal intensity,AgNbp2,32
same,SPOT peptide array binding signal intensity,AgRvs167,4.5
same,SPOT peptide array binding signal intensity,AgSho1,≤ 0
same,SPOT peptide array binding signal intensity,AgSla1-D1-D2,7
same,SPOT peptide array binding signal intensity,AgSla1-D3,≤ 0
same,SPOT peptide array binding signal intensity,CaAbp1-D1,478
same,SPOT peptide array binding signal intensity,CaAbp1-D2,96
same,SPOT peptide array binding signal intensity,CaBbc1,1.25
same,SPOT peptide array binding signal intensity,CaBem1-D1,≤ 0
same,SPOT peptide array binding signal intensity,CaBzz1-D1,≤ 0
same,SPOT peptide array binding signal intensity,CaBzz1-D2,14
same,SPOT peptide array binding signal intensity,CaCyk3,8
same,SPOT peptide array binding signal intensity,CaFus1,534
same,SPOT peptide array binding signal intensity,CaHof1,0.25
same,SPOT peptide array binding signal intensity,CaHse1,27.5
same,SPOT peptide array binding signal intensity,CaLsb1,≤ 0
same,SPOT peptide array binding signal intensity,CaLsb4,≤ 0
same,SPOT peptide array binding signal intensity,CaMyo5,1.5
same,SPOT peptide array binding signal intensity,CaNbp2,284
same,SPOT peptide array binding signal intensity,CaRvs167,31.7
same,SPOT peptide array binding signal intensity,CaRvs167-3,24
same,SPOT peptide array binding signal intensity,CaSho1,93.5
same,SPOT peptide array binding signal intensity,CaSla1-D1-D2,10.5
same,SPOT peptide array binding signal intensity,CaSla1-D3,≤ 0
same,SPOT peptide array binding signal intensity,ScAbp1,296
same,SPOT peptide array binding signal intensity,ScBbc1,≤ 0
same,SPOT peptide array binding signal intensity,ScBem1-D1,10
same,SPOT peptide array binding signal intensity,ScBzz1-D1,12
same,SPOT peptide array binding signal intensity,ScBzz1-D2,≤ 0
same,SPOT peptide array binding signal intensity,ScCyk3,33
same,SPOT peptide array binding signal intensity,ScFus1,149
same,SPOT peptide array binding signal intensity,ScHof1,≤ 0
same,SPOT peptide array binding signal intensity,ScHse1,2660
same,SPOT peptide array binding signal intensity,ScLsb1,2.5
same,SPOT peptide array binding signal intensity,ScLsb2,1
same,SPOT peptide array binding signal intensity,ScLsb3,76
same,SPOT peptide array binding signal intensity,ScLsb4,2
same,SPOT peptide array binding signal intensity,ScMyo3,0.25
same,SPOT peptide array binding signal intensity,ScMyo5,≤ 0
same,SPOT peptide array binding signal intensity,ScNbp2,46
same,SPOT peptide array binding signal intensity,ScPex13,≤ 0
same,SPOT peptide array binding signal intensity,ScRvs167,2.5
same,SPOT peptide array binding signal intensity,ScSho1,368
same,SPOT peptide array binding signal intensity,ScSla1-D1-D2,39
same,SPOT peptide array binding signal intensity,ScSla1-D3,≤ 0
same,SPOT peptide array binding signal intensity,SpAbp1-D1,64.5
same,SPOT peptide array binding signal intensity,SpBbc1,0.75
same,SPOT peptide array binding signal intensity,SpBzz1-D1,64
same,SPOT peptide array binding signal intensity,SpBzz1-D2,≤ 0
same,SPOT peptide array binding signal intensity,SpCyk3,≤ 0
same,SPOT peptide array binding signal intensity,SpHof1,48.8
same,SPOT peptide array binding signal intensity,SpHof1-2,≤ 0
same,SPOT peptide array binding signal intensity,SpHof1-3,699
same,SPOT peptide array binding signal intensity,SpHse1,1400
same,SPOT peptide array binding signal intensity,SpLsb1,1
same,SPOT peptide array binding signal intensity,SpLsb4,3.5
same,SPOT peptide array binding signal intensity,SpMyo1,≤ 0
same,SPOT peptide array binding signal intensity,SpNbp2,58
same,SPOT peptide array binding signal intensity,SpPex13,≤ 0
same,SPOT peptide array binding signal intensity,SpRvs167,1.33
same,SPOT peptide array binding signal intensity,SpSla1-D1-D2,2
same,SPOT peptide array binding signal intensity,SpSla1-D3,≤ 0

# Reference: the supplement of paper PMC4466140
